hcDAF12 agonist – H. contortus DAF-12 nuclear receptor activators, primary screen, cell-based, luminescence, HEK293, lit1-tk-luc reporter; activation, % at 6.8 µM; 1.4% of 370,000 active; HEK293 hcDAF-12 lit1-tk-luc reporter; 0% DMSO, 100% Δ7-dafachronic acid; AID 652067, 2013;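 active = activation above the mean of all tested compounds plus 3 SD, cut at about 5.5% in these data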;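 note: 100% = response to 3 µM Δ7-dafachronic acid high control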
DAX1 inh-1 – DAX1 (NR0B1) inhibitors, primary screen, cell-based, HEK293, Gal4-DAX1, luciferase luminescence; 0.99% of 340,000 active; inhibition, % at 6.75 µM; AID 504766, 2011; Nuclear receptor subfamily 0 group B member 1 (Homo sapiens), P51843; HEK293 Gal4-DAX1 luciferase reporter;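 active = inhibition above the mean over all tested compounds plus 3 SD, cut at about 4.2% in these data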;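 note: 0% = DAX1-transfected cells with DMSO and 100% = empty-vector control cells with DMSO; inhibition shows as a rise in luminescence from relieved DAX1 repression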
DAX1 inh-2 – DAX1 (NR0B1) inhibitors on StAR promoter, primary screen, cell-based, luminescence, SF-1 (NR5A1), full-length DAX-1; AID 652010, 2013; HEK293T StAR-luciferase reporter, SF-1/DAX-1 repression relief; inhibition, % at 6.8 µM; 1.1% of 370,000 active;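 active = inhibition above the mean over all tested compounds plus 3 SD, cut at about 3.6% in these data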;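 note: 0% = DAX-1 cells with DMSO and 100% = cells lacking DAX-1 with DMSO; higher inhibition means more luminescence from relief of DAX-1 repression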
hgDAF-12 ag – H. glycines DAF-12 receptor agonists, primary screen, cell-based, luminescence, HEK293, GAL4 fusion, UAS-luciferase; Nuclear hormone receptor DAF-12 (Heterodera glycines), GAL4 fusion; HEK293 GAL4-hgDAF12 UAS-luciferase reporter, agonist luminescence; normalized to butyrate control; activation, % at 6.8 µM; 1.8% of 370,000 active;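 active = activation above a cutoff set at the mean of all screened compounds plus 3 SD, cut at about 10% in these data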;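 note: 0% = DMSO wells and 100% = sodium butyrate wells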
ssDAF12 agonist – S. stercoralis DAF-12 nuclear receptor activators, primary screen, cell-based, luminescence, HEK293, GRIP1 co-expression, lit1-tk-luc. HEK293 ssDAF-12/GRIP1 lit1-tk-luc reporter; % of 3 µM dafachronic acid response. activation, % at 6.8 µM. 1% of 370,000 active. Nuclear hormone receptor DAF-12 (Strongyloides stercoralis);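 active = activation above the mean over all tested compounds plus 3 SD, cut at about 0.9% in these data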;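 note: 0% = DMSO-only wells and 100% = 3 µM delta7-dafachronic acid wells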
DAX1 inh confirm – DAX1 (NR0B1) inhibitors relieving SF-1 repression, confirmation, cell-based, luminescence, HEK293T, full-length DAX-1, SF-1 activated StAR promoter | shares compounds with DAX1 inh-2 | HEK293T StAR-promoter luciferase reporter, SF-1/DAX-1 repression | inhibition, % at 6.8 µM | 87% of 2,400 active | AID 652134, 2013;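 active = inhibition above the average of every tested compound plus 3 SD, cut at about 3.8% in these data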;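 note: 0% = DAX-1 cells with DMSO and 100% = no DAX-1 control cells with DMSO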
SF1 AF2mut Luc – StAR reporter signal changes without DAX1, counter-screen for DAX1 inhibitor project, cell-based, luminescence, AF-2 mutant SF-1, transactivation; 78% of 2,400 active; HEK293 StAR-luciferase, SF-1 AF2 mutant; shares compounds with DAX1 inh-2; inhibition, % at 6.8 µM;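 active = inhibition above the mean of all tested compounds plus 3 SD, cut at about 3% in these data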;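 note: 0% = DAX-1 transfected cells with DMSO and 100% = cells without DAX-1 with DMSO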
LXR ag – LXR agonists, Gal4 luciferase reporter, confirmation, counter-screen for hcDAF-12 agonist project, cell-based, luminescence, HEK293, H. contortus campaign | shares compounds with hcDAF12 agonist | HEK293 Gal4-LXR tk-luc reporter, 24 h; normalized: DMSO 0%, positive control 100% | activation, % at 6.8 µM | 3,400 tested, under 10 active | AID 743027, 2013;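 active = mean percent activation of the reporter above a cutoff set as the average over tested compounds plus their standard deviation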
Target sequence (P55055 whole entry, looked up, the tested form may be a part): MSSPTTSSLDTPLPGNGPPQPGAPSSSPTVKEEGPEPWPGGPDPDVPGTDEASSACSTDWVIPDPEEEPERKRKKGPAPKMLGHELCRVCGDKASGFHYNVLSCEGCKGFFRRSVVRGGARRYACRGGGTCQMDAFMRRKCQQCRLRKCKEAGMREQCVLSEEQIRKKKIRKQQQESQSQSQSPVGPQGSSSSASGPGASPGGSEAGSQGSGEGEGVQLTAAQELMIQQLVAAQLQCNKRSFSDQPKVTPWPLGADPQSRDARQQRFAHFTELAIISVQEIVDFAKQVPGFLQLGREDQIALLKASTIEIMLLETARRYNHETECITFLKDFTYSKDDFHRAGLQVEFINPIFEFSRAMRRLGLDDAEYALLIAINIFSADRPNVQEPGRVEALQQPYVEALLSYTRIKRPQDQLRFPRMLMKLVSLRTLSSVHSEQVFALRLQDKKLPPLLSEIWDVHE
hcDAF12 ag – H. contortus DAF-12 receptor agonists, confirmation, cell-based, luminescence, HEK293, lit1-tk-luc, triplicate; shares compounds with hcDAF12 agonist; HEK293 hcDAF-12 lit1-tk-luc reporter; % of Δ7-dafachronic acid response; activation, % at 6.8 µM; 61% of 3,400 active;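 active = mean activation across triplicate tests above the threshold derived from the earlier primary screen, cut at about 5.5% in these data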;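 note: 0% = DMSO only wells and 100% = 3 µM Δ7-dafachronic acid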
hgDAF12 ag – H. glycines DAF-12 receptor agonists, confirmation, cell-based, luminescence, HEK293, GAL4-LBD fusion | 80% of 3,300 active | AID 743050, 2013 | HEK293 GAL4-hgDAF12 luciferase reporter, agonist mode; percent of butyrate response | activation, % at 6.8 µM | shares compounds with hgDAF-12 ag;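 active = mean activation over triplicate wells above the hit cutoff derived from the earlier primary screen, cut at about 11% in these data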;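 note: 0% = DMSO low control and 100% = 2 mM sodium butyrate high control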
LXRb DAF12 ctr – LXR agonists, Gal4 luciferase reporter, confirmation, counter-screen for hgDAF-12 agonist project, cell-based, luminescence, HEK293, H. glycines campaign; shares compounds with hgDAF-12 ag; 24 h; activation, % at 6.8 µM; 3,300 tested, under 10 active; AID 743051, 2013;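 active = mean activation of the triplicate above a set limit carried over from the primary screen, none filed active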
Active calls of the source: *; nt = not tested or not shown. Compounds with a hit are over-represented: about 4.1% of the library has one in this group of screens.

SMILES	hcDAF12 agonist	DAX1 inh-1	DAX1 inh-2	hgDAF-12 ag	ssDAF12 agonist	DAX1 inh confirm	SF1 AF2mut Luc	LXR ag	hcDAF12 ag	hgDAF12 ag	LXRb DAF12 ctr
Nc1[nH]c(C(=O)c2ccc(Br)cc2)c(-c2ccc(F)cc2)c1C(=O)NCCc1c[nH]c2ccccc12	0	nt	0	2	0	nt	nt	nt	nt	nt	nt
O=C(NC1=NCCS1)c1sc2cc(Cl)cc(Cl)c2c1Cl	-3	1	0	0	0	nt	nt	nt	nt	nt	nt
Fc1ccc2nc(N3CCCC3)sc2c1	5	1	5.2*	28*	-1	7.9*	5.0*	nt	nt	15*	1
COc1cc(SC)ccc1C(=O)Nc1c(C)cccc1C	-2	1	-1	0	-2	nt	nt	nt	nt	nt	nt
Cc1cc2nc(-c3cccc(Cl)c3)c(Cc3cccc(Cl)c3)n2c(C)c1Br	3	nt	1	2	0	nt	nt	nt	nt	nt	nt
COC(=O)C1(C)Nc2ccccc2C(=O)N1c1ccccc1OC (configuration not stated)	-1	-1	0	1	0	nt	nt	nt	nt	nt	nt
C/C(=N/NC(=O)c1cccs1)c1ccc(N2CCOCC2)cc1	6.0*	4	4.7*	20*	0	4	2	nt	nt	5	0
Cc1cc(S(=O)(=O)NC(=O)[C@H]2O[C@@H](n3ccc(=O)[nH]c3=O)[C@H](O)[C@@H]2O)ccc1Br	-1	nt	0	-1	-1	nt	nt	nt	nt	nt	nt
Nc1[nH]c(C(=O)c2ccc(Br)cc2)c(-c2ccncc2)c1C(=O)NCCc1c[nH]c2ccccc12	-1	nt	0	5	0	nt	nt	nt	nt	nt	nt
O=C(Nc1cccs1)OC1CC2CC1[C@H]1CCCCN1C2 (some centres not stated)	-1	nt	0	0	0	nt	nt	nt	nt	nt	nt
O=c1c2ccccc2nnn1CCc1ccccc1	7.1*	4	10.0*	16*	0	12*	6.4*	2	7.8*	15*	1
COc1ccc(S(=O)(=O)N2CCC(c3nc4ccccc4[nH]3)CC2)cc1	-1	0	0	0	-1	nt	nt	nt	nt	nt	nt
CCOC(=O)c1sc2nc(NC(=O)C(C)(C)C)sc2c1C	4	1	5.2*	14*	1	4.1*	0	nt	nt	6	1
O=C(Nc1ccc2c(c1)CCC2)c1ccccc1Br	7.2*	7.6*	6.8*	18*	1	14*	6.6*	1	5	17*	1
Cc1cc(O)ccc1Nc1nc(-c2cccs2)cs1	5	0	5.5*	17*	1.0*	9.3*	4.7*	nt	nt	21*	1
O=c1c2ccccc2nnn1CSc1ccccc1F	5.9*	3	6.5*	14*	1	11*	5.3*	nt	nt	15*	1
CCN(Cc1ccccc1)c1ccc(/C=C(\C#N)c2ccccn2)cc1	9.3*	3	5.1*	27*	2.1*	3.7*	5.7*	1	4	13*	1
Cn1ccsc1=NC(=O)c1ccc(Cl)cc1	9.4*	1	4.6*	14*	1.1*	8.9*	7.7*	1	7.9*	12*	0
O=C(Nc1nc2ccccc2s1)NC1CCCCC1	6.1*	7.1*	6.1*	18*	0	10*	6.0*	nt	nt	19*	1
Clc1cccc(CN2CCCCCC2)c1	-2	-1	0	1	-1	nt	nt	nt	nt	nt	nt
COc1cc(SC)ccc1C(=O)Nc1ccc2c(c1)OCCO2	8.2*	0	4.7*	14*	1	9.2*	3.6*	2	7.2*	16*	1
OC[C@@H]1CN(Cc2cccs2)C[C@H](n2cnc3c(N4CCCC4)ncnc32)O1	0	nt	0	2	-1	nt	nt	nt	nt	nt	nt
Cc1ccc(CN2CCCCC(NC(=O)c3ccc(F)c(F)c3)C2=O)cc1 (configuration not stated)	-3	nt	-2	-5	-1	nt	nt	nt	nt	nt	nt
Cc1cc2nc(N3C(=O)CNC3=S)sc2cc1C	2	0	6.7*	17*	1.0*	14*	7.0*	nt	nt	13*	1
CC(=O)NC12CC3CC(C1)CC(C(=O)OCC(=O)c1cc(C)n(C)c1C)(C3)C2	6.7*	1	9.8*	16*	0	11*	7.1*	1	6.2*	14*	1
Cc1ccc(C(=O)Nc2nc3ccccc3[nH]2)cc1	1	-5	0	-4	-1	nt	nt	nt	nt	nt	nt
O=C(Nc1nc(-c2ccc3c(c2)OCCO3)cs1)c1ccco1	10.0*	1	12*	14*	1	11*	7.0*	1	4	17*	1
Cc1cc(C)c(C#N)c(SCc2ccccc2[N+](=O)[O-])n1	1	-1	-1	0	-1	nt	nt	nt	nt	nt	nt
CC(=O)OCC(=O)Nc1ccc(N=Nc2ccccc2)cc1	4	0	4.8*	17*	1	10*	6.0*	nt	nt	14*	1

From PubChem
